Results from the supplement of paper PMC10849652.
About 7,900 targets were measured; listed, in parts, are those with a hit and a random draw of the rest. About 0.6% of all pairs of compound and target were hits.

Experiments:
Assay in all cases: log2 fold change, soluble protein after heating vs DMSO (PISA); higher = thermal stabilisation; K562 cells, 10 uM, 30 min; active = over 0.2 and 3.5 SD of the protein, either way, in both replicates (recomputed)
saracatinib = compound: CN1CCN(CCOc2cc(OC3CCOCC3)c3c(Nc4c(Cl)ccc5c4OCO5)ncnc3c2)CC1 [saracatinib]
Procedure, shortened: (§1)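 K562 cells at 2×10^6 cells/mL were given 10 μM compound for 30 min. Aliquots then went through 3 min of heating across 48°C-58°C, were pooled, and were extracted in PBS with 0.5% NP-40 at 4°C, and the supernatant after 21,000xg for 90 min was quantified by TMTpro 16plex LC-MS/MS with channel sums equalised. Thermal stability relative to control samples, from duplicates, is given as log2 fold change.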

sotrastaurin = compound: CN1CCN(c2nc(C3=C(c4c[nH]c5ccccc45)C(=O)NC3=O)c3ccccc3n2)CC1 [sotrastaurin]
Procedure, shortened: as §1

alvocidib = compound: CN1CC[C@H](c2c(O)cc(O)c3c(=O)cc(-c4ccccc4Cl)oc23)[C@H](O)C1 [alvocidib]
Procedure, shortened: as §1

Tubastatin A = compound: CN1CCc2c(c3ccccc3n2Cc2ccc(C(=O)NO)cc2)C1 [Tubastatin A]
Procedure, shortened: as §1

[1] = compound: CNC(=O)C1=CC=CC=C1NC2=NC(=NC=C2Cl)NC3=C(C=C(C=C3)N4CCOCC4)OC
Procedure, shortened: as §1

defactinib = compound: CNC(=O)c1ccc(Nc2ncc(C(F)(F)F)c(NCc3nccnc3N(C)S(C)(=O)=O)n2)cc1 [defactinib]
Procedure, shortened: as §1

rucaparib = compound: CNCc1ccc(-c2[nH]c3cc(F)cc4c3c2CCNC4=O)cc1 [rucaparib]
Procedure, shortened: as §1

[2] = compound: CNc1nc(-c2ccc3c(N)n[nH]c3c2)cc(N2C[C@@H](C(=O)NC3CCCCC3)CC[C@H]2C)n1
Procedure, shortened: as §1

encorafenib = compound: COC(=O)N[C@@H](C)CNc1nccc(-c2cn(C(C)C)nc2-c2cc(Cl)cc(NS(C)(=O)=O)c2F)n1 [encorafenib]
Procedure, shortened: as §1

[3] = compound: COC(=O)[C@H](CCSC)NC(=O)C1=C(C=C(C=C1)NC[C@H](CS)N)C2=CC=CC=C2
Procedure, shortened: as §1

filanesib = compound: CON(C)C(=O)N1N=C(c2cc(F)ccc2F)S[C@@]1(CCCN)c1ccccc1 [filanesib]
Procedure, shortened: as §1

zotarolimus = compound: CO[C@H]1C[C@@H]2CC[C@@H](C)[C@@](O)(O2)C(=O)C(=O)N2CCCC[C@H]2C(=O)O[C@H]([C@H](C)C[C@@H]2CC[C@H](n3cnnn3)[C@H](OC)C2)CC(=O)[C@H](C)/C=C(\C)[C@@H](O)[C@@H](OC)C(=O)[C@H](C)C[C@H](C)/C=C/C=C/C=C/1C [zotarolimus]
Procedure, shortened: as §1

idasanutlin = compound: COc1cc(C(=O)O)ccc1NC(=O)[C@@H]1N[C@@H](CC(C)(C)C)[C@](C#N)(c2ccc(Cl)cc2F)[C@H]1c1cccc(Cl)c1F [idasanutlin]
Procedure, shortened: as §1

alisertib = compound: COc1cc(Nc2ncc3c(n2)-c2ccc(Cl)cc2C(c2c(F)cccc2OC)=NC3)ccc1C(=O)O [alisertib]
Procedure, shortened: as §1

[4] = compound: COc1cc2nc(-c3cc(F)ccc3O)nc(N[C@@H]3CNC[C@H]3C(C)(C)O)c2cc1OC
Procedure, shortened: as §1

gefitinib = compound: COc1cc2ncnc(Nc3ccc(F)c(Cl)c3)c2cc1OCCCN1CCOCC1 [gefitinib]
Procedure, shortened: as §1

[5] = compound: COc1cccc2cc(-c3nc([C@H]4CC[C@H](C(=O)O)CC4)n4ncnc(N)c34)[nH]c12
Procedure, shortened: as §1

lapatinib = compound: CS(=O)(=O)CCNCc1ccc(-c2ccc3ncnc(Nc4ccc(OCc5cccc(F)c5)c(Cl)c4)c3c2)o1 [lapatinib]
Procedure, shortened: as §1

pictilisib = compound: CS(=O)(=O)N1CCN(Cc2cc3nc(-c4cccc5[nH]ncc45)nc(N4CCOCC4)c3s2)CC1 [pictilisib]
Procedure, shortened: as §1

[6] = compound: COC1=CC=C(C=C1)CN2C=CC3=C2C=C(C=C3)C(=O)NO
Procedure, shortened: as §1

Measured: log2 fold change

TIMM10B (UniProt Q9Y5J6)
UniProt Q9Y5J6, sequence (Q9Y5J6 whole entry, looked up): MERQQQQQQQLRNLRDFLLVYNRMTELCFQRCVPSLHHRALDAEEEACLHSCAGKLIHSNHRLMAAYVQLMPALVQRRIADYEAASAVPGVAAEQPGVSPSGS
inactive: saracatinib -0.046 | sotrastaurin 0.074 | alvocidib -0.022 | Tubastatin A 0.109 | defactinib -0.074 | rucaparib 0.017 | [2] -0.106 | encorafenib -0.022 | [3] -0.117 | filanesib -0.068 | zotarolimus 0.023 | idasanutlin 0.009 | alisertib -0.205 | [4] 0.048 | gefitinib 0.022 | [5] 0.143 | lapatinib -0.248 | pictilisib -0.126
active: [1] 0.484

SPART (UniProt Q8N0X7)
UniProt Q8N0X7, sequence (Q8N0X7 whole entry, looked up): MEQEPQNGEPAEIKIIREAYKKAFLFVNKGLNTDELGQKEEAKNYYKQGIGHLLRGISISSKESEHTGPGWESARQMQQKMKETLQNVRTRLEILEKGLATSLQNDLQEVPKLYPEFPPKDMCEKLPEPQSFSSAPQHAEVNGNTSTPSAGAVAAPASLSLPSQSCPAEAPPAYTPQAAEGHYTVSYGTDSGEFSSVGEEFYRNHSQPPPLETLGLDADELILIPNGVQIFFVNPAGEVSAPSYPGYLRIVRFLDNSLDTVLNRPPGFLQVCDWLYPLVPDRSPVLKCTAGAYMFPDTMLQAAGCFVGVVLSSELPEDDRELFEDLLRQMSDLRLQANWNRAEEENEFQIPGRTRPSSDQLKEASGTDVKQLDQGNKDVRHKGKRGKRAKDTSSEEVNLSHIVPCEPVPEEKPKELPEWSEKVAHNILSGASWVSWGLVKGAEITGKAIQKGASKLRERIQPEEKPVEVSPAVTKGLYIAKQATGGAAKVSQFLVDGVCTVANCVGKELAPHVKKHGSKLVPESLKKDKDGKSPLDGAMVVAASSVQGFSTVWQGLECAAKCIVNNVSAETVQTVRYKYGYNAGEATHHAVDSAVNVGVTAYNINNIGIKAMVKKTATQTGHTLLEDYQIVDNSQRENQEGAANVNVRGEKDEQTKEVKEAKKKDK
inactive: saracatinib -0.03 | sotrastaurin -0.011 | alvocidib -0.063 | Tubastatin A -0.05 | [1] 0.001 | defactinib -0.109 | rucaparib -0.02 | [2] -0.032 | encorafenib 0.027 | [3] -0.014 | [6] -0.073 | filanesib 0.011 | zotarolimus 0.02 | idasanutlin 0.03 | alisertib -0.009 | [4] 0.067 | gefitinib 0.054 | [5] -0.028 | lapatinib -0.015 | pictilisib 0.05

STARD3 (UniProt Q14849)
UniProt Q14849, sequence (Q14849 whole entry, looked up): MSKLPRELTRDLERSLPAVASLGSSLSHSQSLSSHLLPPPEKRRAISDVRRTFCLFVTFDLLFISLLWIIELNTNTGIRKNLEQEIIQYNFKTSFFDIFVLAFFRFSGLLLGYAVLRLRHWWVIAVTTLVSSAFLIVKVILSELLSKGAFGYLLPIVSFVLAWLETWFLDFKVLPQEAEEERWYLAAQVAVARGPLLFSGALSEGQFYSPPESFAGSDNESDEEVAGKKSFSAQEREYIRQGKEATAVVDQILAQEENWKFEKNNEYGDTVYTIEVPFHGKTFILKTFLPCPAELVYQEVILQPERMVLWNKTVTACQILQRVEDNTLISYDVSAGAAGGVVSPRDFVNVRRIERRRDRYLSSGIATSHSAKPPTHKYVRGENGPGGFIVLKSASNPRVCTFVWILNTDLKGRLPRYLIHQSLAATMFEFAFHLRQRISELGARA
inactive: saracatinib -0.043 | sotrastaurin -0.028 | alvocidib 0.035 | Tubastatin A 0.013 | [1] -0.02 | defactinib -0.035 | [2] 0.028 | [3] -0.014 | [6] 0 | filanesib -0.147 | zotarolimus -0.004 | idasanutlin 0.109 | alisertib 0.018 | [4] 0.038 | gefitinib 0.075 | [5] 0.035 | lapatinib 0.043 | pictilisib -0.047

SNX15 (UniProt Q9NRS6)
UniProt Q9NRS6, sequence (Q9NRS6 whole entry, looked up): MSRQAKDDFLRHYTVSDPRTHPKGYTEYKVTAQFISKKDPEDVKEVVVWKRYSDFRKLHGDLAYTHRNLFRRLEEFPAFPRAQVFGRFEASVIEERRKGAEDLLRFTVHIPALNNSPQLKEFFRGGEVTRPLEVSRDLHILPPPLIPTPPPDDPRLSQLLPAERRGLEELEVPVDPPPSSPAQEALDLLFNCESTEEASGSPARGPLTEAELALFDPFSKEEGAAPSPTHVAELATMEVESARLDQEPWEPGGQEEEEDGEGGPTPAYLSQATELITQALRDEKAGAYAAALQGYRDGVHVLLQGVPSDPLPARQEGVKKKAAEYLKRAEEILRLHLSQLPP
inactive: saracatinib -0.039 | sotrastaurin -0.048 | alvocidib 0.133 | Tubastatin A 0.045 | defactinib -0.177 | rucaparib -0.063 | [2] -0.043 | encorafenib 0.098 | [3] 0.025 | [6] -0.166 | filanesib 0.151 | zotarolimus -0.034 | idasanutlin 0.108 | alisertib -0.027 | [4] 0.019 | gefitinib 0.126 | [5] 0.032 | lapatinib -0.139 | pictilisib 0.018

TANGO6 (UniProt Q9C0B7)
UniProt Q9C0B7, sequence (Q9C0B7 whole entry, looked up): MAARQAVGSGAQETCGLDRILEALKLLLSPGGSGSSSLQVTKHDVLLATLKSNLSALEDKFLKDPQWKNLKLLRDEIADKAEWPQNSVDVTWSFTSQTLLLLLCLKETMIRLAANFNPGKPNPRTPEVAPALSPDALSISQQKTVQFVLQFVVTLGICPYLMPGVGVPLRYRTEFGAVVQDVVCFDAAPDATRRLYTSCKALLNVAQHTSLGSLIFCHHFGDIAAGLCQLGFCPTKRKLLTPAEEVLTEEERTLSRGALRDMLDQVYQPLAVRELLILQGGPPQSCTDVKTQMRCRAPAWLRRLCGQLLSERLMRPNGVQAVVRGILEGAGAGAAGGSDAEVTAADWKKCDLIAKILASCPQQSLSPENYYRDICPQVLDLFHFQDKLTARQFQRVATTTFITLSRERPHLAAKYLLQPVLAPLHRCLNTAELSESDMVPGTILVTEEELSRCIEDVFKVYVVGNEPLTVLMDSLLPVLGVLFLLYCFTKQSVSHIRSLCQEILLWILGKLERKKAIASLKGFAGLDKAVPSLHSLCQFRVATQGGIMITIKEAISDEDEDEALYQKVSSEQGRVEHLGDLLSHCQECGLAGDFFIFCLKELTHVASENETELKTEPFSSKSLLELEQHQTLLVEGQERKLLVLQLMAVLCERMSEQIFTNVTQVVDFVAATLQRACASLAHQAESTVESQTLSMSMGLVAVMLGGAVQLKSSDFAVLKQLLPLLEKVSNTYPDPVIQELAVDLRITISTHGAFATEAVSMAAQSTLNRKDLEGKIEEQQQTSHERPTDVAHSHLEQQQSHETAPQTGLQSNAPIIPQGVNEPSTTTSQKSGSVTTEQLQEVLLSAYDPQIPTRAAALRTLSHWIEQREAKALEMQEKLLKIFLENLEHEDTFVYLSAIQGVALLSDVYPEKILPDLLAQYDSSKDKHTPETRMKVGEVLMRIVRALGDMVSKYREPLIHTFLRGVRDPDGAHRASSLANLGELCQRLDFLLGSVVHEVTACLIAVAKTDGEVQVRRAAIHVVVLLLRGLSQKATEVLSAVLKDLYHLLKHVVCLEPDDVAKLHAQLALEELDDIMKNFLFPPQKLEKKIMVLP
inactive: saracatinib -0.09 | sotrastaurin -0.135 | alvocidib -0.084 | Tubastatin A 0.116 | [1] -0.077 | rucaparib 0.586 | [2] 0.037 | encorafenib 0.001 | [6] -0.025 | filanesib 0.04 | zotarolimus 0.061 | idasanutlin -0.112 | alisertib 0.032 | [4] -0.015 | gefitinib -0.049 | [5] -0.036 | lapatinib 0.022

SMARCB1 (UniProt Q12824)
UniProt Q12824, sequence (Q12824 whole entry, looked up): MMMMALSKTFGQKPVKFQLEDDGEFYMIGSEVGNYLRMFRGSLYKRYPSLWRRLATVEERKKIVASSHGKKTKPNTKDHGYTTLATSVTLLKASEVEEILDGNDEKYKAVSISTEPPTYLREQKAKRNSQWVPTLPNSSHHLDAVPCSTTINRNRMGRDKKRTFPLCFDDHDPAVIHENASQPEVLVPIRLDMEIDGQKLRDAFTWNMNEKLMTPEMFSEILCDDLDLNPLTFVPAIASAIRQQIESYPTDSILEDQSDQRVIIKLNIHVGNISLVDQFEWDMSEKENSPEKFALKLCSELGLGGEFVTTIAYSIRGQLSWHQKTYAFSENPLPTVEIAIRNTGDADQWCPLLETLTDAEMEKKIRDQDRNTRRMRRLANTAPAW
inactive: saracatinib -0.09 | sotrastaurin -0.192 | alvocidib -0.106 | Tubastatin A 0.016 | defactinib -0.158 | [2] -0.009 | encorafenib -0.247 | [3] 0.144 | [6] -0.116 | filanesib 0.026 | zotarolimus 0.136 | pictilisib 0.424
active: rucaparib 0.809

SPECC1 (UniProt Q5M775)
UniProt Q5M775, sequence (Q5M775 whole entry, looked up): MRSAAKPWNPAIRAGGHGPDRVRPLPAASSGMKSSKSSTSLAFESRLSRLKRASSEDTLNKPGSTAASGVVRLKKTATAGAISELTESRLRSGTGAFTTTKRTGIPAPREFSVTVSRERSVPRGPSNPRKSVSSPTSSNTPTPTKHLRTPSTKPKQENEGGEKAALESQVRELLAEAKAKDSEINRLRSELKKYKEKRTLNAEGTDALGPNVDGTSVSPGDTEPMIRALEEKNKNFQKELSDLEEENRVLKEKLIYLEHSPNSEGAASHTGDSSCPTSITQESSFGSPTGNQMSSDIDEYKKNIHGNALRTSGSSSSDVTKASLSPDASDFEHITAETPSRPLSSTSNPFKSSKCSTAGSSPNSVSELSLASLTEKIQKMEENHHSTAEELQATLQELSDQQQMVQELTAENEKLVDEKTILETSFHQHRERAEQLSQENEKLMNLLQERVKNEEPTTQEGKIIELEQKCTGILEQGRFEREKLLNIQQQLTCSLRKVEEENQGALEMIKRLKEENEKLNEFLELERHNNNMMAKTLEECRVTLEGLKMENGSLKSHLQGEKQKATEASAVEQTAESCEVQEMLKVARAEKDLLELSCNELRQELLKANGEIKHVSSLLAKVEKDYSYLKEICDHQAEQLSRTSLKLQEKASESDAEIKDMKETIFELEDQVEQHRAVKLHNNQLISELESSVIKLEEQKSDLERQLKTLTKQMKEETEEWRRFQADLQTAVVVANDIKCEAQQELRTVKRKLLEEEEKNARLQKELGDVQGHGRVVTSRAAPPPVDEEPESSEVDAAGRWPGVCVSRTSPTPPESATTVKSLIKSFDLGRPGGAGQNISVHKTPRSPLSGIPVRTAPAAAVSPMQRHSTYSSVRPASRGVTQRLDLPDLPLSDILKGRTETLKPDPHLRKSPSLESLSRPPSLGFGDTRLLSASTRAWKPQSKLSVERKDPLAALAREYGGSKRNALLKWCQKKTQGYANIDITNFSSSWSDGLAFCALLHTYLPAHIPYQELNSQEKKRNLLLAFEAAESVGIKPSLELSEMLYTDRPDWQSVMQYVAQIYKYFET
active: [6] -0.357 | [5] 0.309
inactive: saracatinib -0.171 | sotrastaurin 0.093 | alvocidib 0.06 | Tubastatin A -0.024 | [1] -0.069 | defactinib 0 | rucaparib 0.091 | [2] -0.104 | encorafenib -0.015 | [3] -0.062 | filanesib 0.064 | zotarolimus 0.038 | idasanutlin -0.111 | alisertib -0.019 | [4] -0.014 | gefitinib 0.028 | lapatinib -0.006 | pictilisib 0.08

SPR (UniProt P35270)
UniProt P35270, sequence (P35270 whole entry, looked up): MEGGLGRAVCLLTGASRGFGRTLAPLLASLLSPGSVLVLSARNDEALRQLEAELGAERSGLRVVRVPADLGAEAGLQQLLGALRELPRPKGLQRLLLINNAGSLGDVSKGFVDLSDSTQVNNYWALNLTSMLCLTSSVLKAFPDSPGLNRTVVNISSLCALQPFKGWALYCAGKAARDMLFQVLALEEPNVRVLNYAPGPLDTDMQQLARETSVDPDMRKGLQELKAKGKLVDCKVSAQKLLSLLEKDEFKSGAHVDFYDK
active: [6] 0.794 | pictilisib 0.681
inactive: saracatinib 0.318 | sotrastaurin 0.052 | alvocidib 0.064 | Tubastatin A -0.014 | [1] -0.053 | defactinib 0.237 | rucaparib 0.043 | [2] 0.026 | encorafenib -0.065 | [3] -0.021 | filanesib -0.087 | zotarolimus 0 | idasanutlin -0.225 | alisertib -0.051 | [4] -0.039 | gefitinib -0.008 | [5] 0.021 | lapatinib -0.031

SLC6A6 (UniProt P31641)
UniProt P31641, sequence (P31641 whole entry, looked up): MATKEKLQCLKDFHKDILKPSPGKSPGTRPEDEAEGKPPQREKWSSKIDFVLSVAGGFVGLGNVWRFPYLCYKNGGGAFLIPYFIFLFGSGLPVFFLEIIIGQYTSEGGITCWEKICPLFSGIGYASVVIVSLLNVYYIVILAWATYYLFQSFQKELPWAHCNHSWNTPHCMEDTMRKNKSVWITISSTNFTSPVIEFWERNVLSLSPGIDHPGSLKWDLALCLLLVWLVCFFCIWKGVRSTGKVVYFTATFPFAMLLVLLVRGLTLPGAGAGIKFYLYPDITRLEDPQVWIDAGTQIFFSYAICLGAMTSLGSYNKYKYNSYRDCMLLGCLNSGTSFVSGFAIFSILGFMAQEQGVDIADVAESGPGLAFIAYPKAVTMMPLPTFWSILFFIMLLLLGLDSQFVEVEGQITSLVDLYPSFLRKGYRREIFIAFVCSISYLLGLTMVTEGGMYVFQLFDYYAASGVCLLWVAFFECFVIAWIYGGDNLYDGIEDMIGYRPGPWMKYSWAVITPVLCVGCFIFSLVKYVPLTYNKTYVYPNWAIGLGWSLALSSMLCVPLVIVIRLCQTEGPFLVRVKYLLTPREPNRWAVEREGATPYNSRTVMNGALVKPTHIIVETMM
inactive: saracatinib -0.011 | sotrastaurin 0.041 | alvocidib -0.031 | Tubastatin A -0.143 | [1] -0.029 | defactinib -0.051 | rucaparib 0.065 | [2] -0.061 | encorafenib -0.051 | [3] -0.009 | [6] -0.1 | filanesib -0.013 | zotarolimus -0.017 | idasanutlin -0.066 | alisertib -0.031 | [4] -0.066 | gefitinib -0.044 | [5] 0.041 | lapatinib -0.012 | pictilisib 0.072
